Screens (PubChem BioAssay)
A selection: hits, their analogues and other compounds. The true share with any hit is near 3.8%.
KCNH2 WT inh = blocks the wildtype human KCNH2 potassium channel; Q12809; U2OS, BacMam KCNH2, thallium flux FluxOr; stronger effect = lower value; activity change, % at 1.84 µM; 340,000 compounds, 0.37% hits;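 active = maximum activity change below -70%; inconclusive = maximum activity change between -70% and -50%; inactive = maximum activity change above -50%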; note: % is set by controls: 0 for no effect and ±100 for the full control effect
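U2OS cells were transduced with wild-type KCNH2 virus (2.03 x 10^8 / mL) for 4 h at room temperature, then cultured overnight at 37 C. Thallium flux was read with FluxOr dye. Rate constants were normalized to DMSO controls.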
KCNH2 3.1 inh = KCNH2 3.1 (human) potassium channel inhibition; U2OS KCNH2 3.1, thallium flux FluxOr; stronger effect = lower value; 340,000 compounds, 0.95% hits; activity change, % (tested at about 1.8 µM);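 active = maximum activity change below -70%; inconclusive = maximum activity change from -70% to -50%; inactive = maximum activity change above -50%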;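 note: thallium influx rate constant from kinetic fluorescence after stimulation buffer; % is set by controls: 0 for no effect and ±100 for the full control effect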
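Thallium flux read-out: FluxOr dye with Red40 quencher in HBSS/HEPES, 45 min at RT. Rate constants from kinetic reads were normalized to positive and negative DMSO controls. Cells: U2OS virally expressing the 3.1 isoform.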
MBNL1-CUG inh = inhibitors of human MBNL1 binding to CUG repeat RNA | Q9NR56 | TR-FRET MBNL1-His/biotin-(CUG)12 binding, 665/545 ratio | Potency, µM (series often up to 57.5 µM), without a hit: at the top dose activity change, negative = inhibition, hits mostly inhibitors | 280,000 compounds, 0.036% hits | AID 2675; active = well fitted inhibition curve with a large enough effect in the signal ratio, with a control signal flat, not every such curve was filed as active; inconclusive = small, poorly fitted or top-dose-only effect, or effect the other way, or a change in a side signal; inactive = no such curve, though single readings can be large or run the other way; the % refers to the signal ratio; note: potency is the fitted concentration of half-maximal effect; % is set by controls: 0 for no effect and ±100 for the full control effect
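MBNL1-His + Biotin-(CUG)12, cpd titration 92 nM–58 uM; Tb anti-His Ab 0.055 ng/ul, SA-XL665 5 nM (final); 60 min RT; ratiometric 665/545 nm, Ex 340 nm; normalized to buffer and full-complex controls.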
PLK1 PBD inh = inhibitors of human PLK1 polo-box domain binding | P53350 | Plk1 PBD binding of FITC phosphopeptide, fluorescence polarization | Potency, µM, without a hit: max response, negative = inhibition, actives largely listed as inhibitors | 360,000 compounds, 2.8% hits | AID 720504; note: potency is the fitted concentration of half-maximal effect; series mostly up to about 57 µM; % is set by controls: 0 for no effect and ±100 for the full control effect; nearly all actives have a fitted effect of over 65% in size
CBFb-RUNX1 inh = inhibitors of human CBF-beta and RUNX1 interaction; Q01196+Q13951; AlphaScreen CBFb-His/RUNX1-biotin binding, biochemical; Potency, µM (doses to about 59.8 µM), for the others: top-dose activity, negative = inhibition, hits mostly inhibitors; 230,000 tested, under 10 active; AID 1477; note: % of control where 0% means no effect
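Inhibition was taken as any reduction in AlphaScreen signal from the CBF-beta–RUNX1 pair (His and biotin tags, 30 nM each), measured after compound (15 min) and bead (90 min) incubations at room temperature.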
VDR inh = inhibitors of human vitamin D receptor. Potency, µM, inactives show max response, negative = inhibition, actives largely listed as inhibitors. 400,000 compounds, 0.93% hits. VDR-SRC2-3 peptide fluorescence polarization, 2 h. P11473; note: potency is the fitted concentration of half-maximal effect; % is set by controls: 0 for no effect and ±100 for the full control effect
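Signal is fluorescence polarization, reporting how far test compounds block the interaction of VDR with the SRC2-3 coregulator peptide after a 2 h room-temperature incubation.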
USP1 UbRho = USP1-UAF1 deubiquitinase inhibition validated | Potency, µM (titrated, usually from 56.8 µM), inactives show at the top dose activity change, negative = inhibition, actives largely listed as inhibitors | shares compounds with VDR inh | 50 compounds, 50% hits | AID 540327 | Ub-Rhodamine cleavage, fluorescence kinetic read
VDR inh confirm = inhibits human vitamin D receptor, primary hit validation; shares compounds with VDR inh; VDR-coactivator inhibition assay, qHTS confirmation; Potency, µM, actives largely listed as inhibitors; 840 compounds, 89% hits; note: potency is the fitted concentration of half-maximal effect
VDR FP fluor = VDR (human) coactivator binding inhibition, fluorescein polarization. shares compounds with VDR inh. VDR-coactivator binding, fluorescein fluorescence polarization. Potency, µM (doses to about 57.1 µM), for the others: at the top dose activity change, negative = inhibition, most hits filed as inhibitors. 840 compounds, 48% hits. AID 602200; note: potency is the fitted concentration of half-maximal effect
VDR bla reporter = inhibits human VDR in beta-lactamase reporter cells. shares compounds with VDR inh. VDR beta-lactamase reporter cells, FRET ratio; cells co-treated with VDR agonist LG190178. Potency, µM (titrated, usually from 46.1 µM), inactives show top-dose activity change, negative = inhibition, most hits filed as inhibitors. 840 compounds, 23% hits; note: potency is the fitted concentration of half-maximal effect; % is set by controls: 0 for no effect and ±100 for the full control effect
VDR cytotox = cytotoxic in counter-screen for VDR inhibitors; shares compounds with VDR inh; cytotoxicity counter-screen, cell viability, qHTS; Potency, µM (highest dose often 48.3 µM), for inactives: at the top dose activity change, negative = cytotoxicity, most hits filed as cytotoxic; 840 compounds, 18% hits; AID 602204;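 note: potency is the fitted concentration of half-maximal effect; plate controls were DMSO for no effect and high-concentration cycloheximide for full effect; nearly all actives have a fitted effect of over 75% in size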
* hit, by the source's call; ? = inconclusive; nt = not tested or not shown; [ ] = dose if it differs, or a comment. Unless noted, calls come from the whole dose curve; as a rule, active = well fitted curve in the direction sought with a large enough effect; inconclusive = small, poorly fitted or top-dose-only effect, or another doubt; inactive = no such curve, though single readings can be large; an effect the other way counts as inactive or inconclusive.

SMILES | KCNH2 WT inh | KCNH2 3.1 inh | MBNL1-CUG inh | PLK1 PBD inh | CBFb-RUNX1 inh | VDR inh | VDR inh confirm | VDR FP fluor | VDR bla reporter | VDR cytotox | others
CSc1ccc(C2N=C(c3ccccc3)NO2)cc1 (stereo unspecified) | -1 | 1 | 18% | -16% | nt | -15% | nt | nt | nt | nt
COc1cc(NS(=O)(=O)c2ccc3c(c2)oc(=O)n3C)cc(OC)c1OC | -7 | 0 | 3% | -23% | 1% | -5% | nt | nt | nt | nt
O=C(NCc1ccccc1)C(=O)NCC(c1ccc2c(c1)OCO2)N1CCOCC1 (stereo unspecified) | nt | nt | nt | nt | nt | 7% | nt | nt | nt | nt
S=C(NNc1ccnc2cc(Cl)ccc12)Nc1ccccc1Cl | -3 | 4 | ? | 15µM* | -25% | ? | 13* | 10µM* | ? | ?
COC(=O)CSC1=NS(=O)(=O)c2ccccc21 | -5 | -8 | -3% | 3µM* | 6% | 32µM* | 8.4* | ? | 18% | -4%
ClC(Cl)(c1nnnn1-c1ccccc1)c1nnnn1-c1ccccc1 | -8 | -48 | nt | 1.9µM* | -4% | 3.5µM* | 3.4* | ? | ? | 16µM*
CCOC(=O)Cc1csc(NS(=O)(=O)c2ccc(Br)cc2)n1 | -4 | 15 | -7% | 0% | 0% | -7% | nt | nt | nt | nt
CCOC(=O)CNCCC(=O)c1ccc(Br)cc1 | 2 | 6 | 8% | 12µM* | 24% | 50µM* | 21* | 22µM* | ? | ?
O=C(/C=C/c1ccc(Br)cc1)c1ccco1 | -6 | -13 | nt | -18% | 0% | 45µM* | 24* | ? | 13% | 13%
CC1CC(CC(=O)Nc2nc(-c3ccccc3)cs2)C(=O)O1 (stereo unspecified) | 1 | 5 | -1% | -18% | 9% | -1% | nt | nt | nt | nt
CC(C)c1nnc(NC(=O)c2nc(S(=O)(=O)Cc3ccccc3)ncc2Cl)s1 | 0 | 13 | 13% | ? | nt | 16µM* | 9.5* | 7.9µM* | 6.5µM* | 15µM*
COc1cc(N[C@@H](C)CCCN)c2ncccc2c1 | nt | nt | nt | nt | 6%[21.7 µM] | 5% | nt | nt | nt | nt | USP1 UbRho=20µM*
Cc1nc2nc(SCC(=O)N(C)Cc3ccccc3)nn2c(C)c1Cc1ccccc1Cl | nt | nt | nt | nt | nt | -9% | nt | nt | nt | nt
COc1ccc(/C=C/C(=O)c2ccc([N+](=O)[O-])o2)cc1OC | -1 | -6 | nt | ? | nt | 18µM* | 3.5* | 3.5µM* | 3.3µM* | 17µM*
CN1C(=O)/C(=N\OC(=O)c2ccccc2Cl)c2ccccc21 | 20 | 11 | ? | 2.7µM* | 12% | ? | 14* | 16µM* | ? | 2%
O=C(NCCc1ccccc1)C(=O)NCC(c1cccnc1)N1CCN(c2ccc(F)cc2)CC1 (stereo unspecified) | nt | nt | nt | nt | nt | 10% | nt | nt | nt | nt
CCOC(=O)c1ccccc1NC(=O)CSc1ccc(-c2sc(-c3ccccc3)nc2C)nn1 | nt | nt | nt | nt | nt | 5% | nt | nt | nt | nt
COc1ccc(/C=C2\COc3ccccc3C2=O)cc1OC | 1 | 4 | -20% | 27µM* | 8% | ? | 22* | 16µM* | ? | ?
COc1cc(NS(=O)(=O)c2ccc(NC(=S)NC(=O)c3sc4ccccc4c3Cl)cc2)nc(OC)n1 | -20 | -9 | 1% | ? | -5% | -12% | nt | nt | nt | nt
Cc1oc(-c2cccc(Cl)c2)nc1CS(=O)(=O)CC(=O)NCc1ccccc1Cl | nt | nt | nt | nt | nt | 15% | nt | nt | nt | nt
COc1cc([N+](=O)[O-])cc(/C=N/NC(=O)Cn2nc(C)cc2C)c1O | -5 | 10 | ? | -3% | ? | -7% | nt | nt | nt | nt
Brc1ccc2nc(-c3ccco3)c(Cc3ccccc3)n2c1 | nt | nt | nt | -29% | nt | nt | nt | nt | nt | nt
Cc1cccc2c1c1ccc3c(c1n2C)C(=O)C=CC3=O | -6 | -13 | -3% | ? | -27% | 22µM* | 9.5* | 13µM* | 7.3µM* | 8.9µM*
COc1cc(C2Oc3ccccc3C=C2[N+](=O)[O-])cc(OC)c1OC (stereo unspecified) | 3 | -17 | 3% | 4.2µM* | -4% | 22µM* | 17* | ? | ? | ?
Cc1cc2nc3ccc(N(C)C)cc3nc2cc1N | -5 | -9 | nt | ? | nt | 79µM* | 19* | 92% | 18% | ?
SMILES | KCNH2 WT inh | KCNH2 3.1 inh | MBNL1-CUG inh | PLK1 PBD inh | CBFb-RUNX1 inh | VDR inh | VDR inh confirm | VDR FP fluor | VDR bla reporter | VDR cytotox | others
O=C(NCc1cccnc1)/C(=C\c1ccc(-c2cccc(Cl)c2)o1)S(=O)(=O)c1ccccc1 | -11 | 3 | -3% | -30% | -6% | 45µM* | 24* | ? | 6.5µM* | 18µM*
O=C(/C=C/c1ccccc1)c1ccccc1 | 0 | -23 | -18% | -11% | -10% | 18µM* | 16* | 11µM* | 26µM* | ?
COc1ccc(-c2cc(N)n(S(=O)(=O)c3c(F)c(F)c(F)c(F)c3F)n2)cc1OC | -3 | -3 | 0% | 1.2µM* | -4% | ? | 5* | 7.1µM* | 5.8µM* | 21µM*
N#Cc1c2n(c3c(=O)n(CC(=O)c4ccc(Br)cc4)cnc13)CCCC2 | 7 | -10 | -2% | -8% | -1% | 6% | nt | nt | nt | nt
Cc1oc2c(c1C(=O)c1ccccc1)C(=O)C(=O)c1ccccc1-2 | -14 | -14 | 11% | ? | ? | ? | 2.5* | 3.2µM* | 21µM* | 3.4µM*
COC(=O)[C@@H]1[C@@H](C#N)C2(c3ccccc3-c3ccccc32)N(c2ccc(Cl)cc2)N1C#N | -7 | 2 | 14% | ? | 2% | 25µM* | 24* | ? | ? | ?
O=C(Nc1nnc(COc2ccc(Cl)cc2)s1)c1ccco1 | 15 | 6 | -12% | 2.7µM* | 8% | 28µM* | 4.2* | ? | -17% | -6%
CS(=O)(=O)N1CCN(c2ccc(NC(=O)CSc3ccc(Cl)cc3)cc2)CC1 | 8 | 1 | -11% | -3% | 0% | -5% | nt | nt | nt | nt
COc1cc2c(cc1OC)-c1cc3nc4ccccc4nc3n1C(C)(C)C2 | nt | nt | nt | nt | nt | 7.1µM* | 20* | ? | ? | -8% | USP1 UbRho=47µM*
CC(C(=O)NCc1ccc(Cl)cc1)n1ccc2cc(S(=O)(=O)N3CCCCCC3)ccc21 (stereo unspecified) | nt | nt | nt | nt | nt | 2% | nt | nt | nt | nt
